Source: PubChem
Shown are actives, neighbours in structure and some others; about 2% of the full set was active somewhere.
TAG inh: reduces triacylglycerol accumulation in H9c2 cells; Nile Red lipid (TAG) fluorescence; cells loaded with 200 µM oleic acid; inhibition, % at 12.5 µM; 0.66% of 230,000 active; AID 651582;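 active = pattern-corrected inhibition of lipid staining of at least 50% with the nuclear-stain viability signal not falling by more than 50%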
CHT block: inhibits the human high affinity choline transporter; Q9GZV3; CHT-expressing cells, membrane potential dye, choline response; stronger effect = lower value; B-score at 10 µM; 0.86% of 310,000 active; AID 488975;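 active = B-score over 3 SD under the library average, and starting fluorescence ratio not unusually high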;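 note: choline stimulus applied at its EC90 after an EC20 pre-addition; B-score computed on integrated fluorescence ratio after choline addition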
Target sequence (Q9GZV3 whole entry, looked up): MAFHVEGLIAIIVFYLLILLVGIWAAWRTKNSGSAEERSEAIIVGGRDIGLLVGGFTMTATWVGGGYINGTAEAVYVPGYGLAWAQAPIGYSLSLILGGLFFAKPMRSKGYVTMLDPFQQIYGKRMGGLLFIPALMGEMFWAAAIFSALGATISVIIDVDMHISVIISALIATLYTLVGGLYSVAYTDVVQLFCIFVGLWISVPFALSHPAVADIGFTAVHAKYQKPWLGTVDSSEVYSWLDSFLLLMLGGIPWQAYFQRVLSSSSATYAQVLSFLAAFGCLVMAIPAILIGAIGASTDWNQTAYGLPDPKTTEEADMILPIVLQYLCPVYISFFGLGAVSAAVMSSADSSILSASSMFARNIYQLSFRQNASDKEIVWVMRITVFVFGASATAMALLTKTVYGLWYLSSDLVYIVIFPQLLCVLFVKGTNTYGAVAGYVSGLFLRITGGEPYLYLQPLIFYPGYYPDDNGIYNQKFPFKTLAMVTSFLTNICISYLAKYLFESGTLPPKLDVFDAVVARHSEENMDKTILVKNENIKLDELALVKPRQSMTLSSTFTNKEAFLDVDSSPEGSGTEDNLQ
Kir21 block: blocks the mouse Kir2.1 inward-rectifier potassium channel | HEK293-Kir2.1, FluxOR thallium flux fluorescence; stronger effect = lower value | B-score at 10 µM | 0.85% of 310,000 active;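 active = fluorescence ratio B-score at or below minus 3 SD of library scores, with starting-brightness B-score within 2 SD, cut at about -4.2 in these data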;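 note: channel flux triggered by added potassium and thallium sulfate stimulus; B-score of peak minus minimum fluorescence over baseline after thallium stimulus; more negative B-score means stronger Kir2.1 block with less thallium influx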
CHT allo act: allosteric activators of human choline transporter CHT | CHT-expressing cells, membrane potential dye, choline EC20; stronger effect = higher value; LV-AA mutant CHT in HEK293 cells | 0.49% of 310,000 active | B-score at 10 µM | AID 488977 | Q9GZV3;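 active = initial fluorescence not abnormally high and integrated response B-score, plate-corrected, over 3 SD above library mean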
CHT block conf: human CHT inhibition, confirmatory screen | shares compounds with CHT block | CHT-expressing cells, choline membrane potential dye; LV-to-AA substituted CHT, HEK293 cells | CHT activity remaining % of control (stronger effect = lower value), % at 10 µM | 70% of 2,400 active | AID 493221;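 active = choline transporter activity left, mean of duplicates at 10 µM, below buffer-only control mean minus 3 SD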;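 note: depolarization triggered by choline at its EC90 following an EC20 pre-addition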
HEK293 MPD ctr: activity in parental HEK293 cells lacking CHT; shares compounds with CHT block; membrane potential ratio readout (active if shifted either direction beyond buffer ±3SD; no single direction) at 10 µM; membrane potential dye, choline response; active = decrease or increase beyond buffer ±3SD; 4% of 2,400 active;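 note: parental cells lack the transporter so any hit is non-specific; ratio is peak minus trough fluorescence over baseline after EC90 choline challenge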
Each line names hits and unclear results; the compound was inactive in the other large screens (follow-up assays come after a bar, where shown).

COCCCn1c(SCC(=O)Nc2sc3c(c2C#N)CCCC3)nnc1-c1ccncc1	CHT block -5.45 (no result: TAG inh) | CHT block conf 62.2% | HEK293 MPD ctr inactive
Cn1ccnc1SCC(=O)N1CCN(S(=O)(=O)c2ccccc2)CC1	CHT block -5 | CHT block conf inactive | HEK293 MPD ctr inactive
O=C(Nc1ccc(S(=O)(=O)Nc2ccccn2)cc1)c1ccc(Cl)cc1Cl	CHT block -12 (no result: TAG inh) | CHT block conf -0.5% | HEK293 MPD ctr inactive
CC1=NN(C(=O)c2ccc(Br)cc2)C(O)(C(F)(F)OC(F)(F)F)C1 (configuration not stated)	CHT block -5.14 | CHT block conf 44.0% | HEK293 MPD ctr inactive
C=CCn1c(SCC(=O)Nc2ccccc2-c2ccccc2)nc2cc(C(=O)O)ccc2c1=O	none
CN1CCN(S(=O)(=O)c2cccc(C(=O)N(Cc3nnc(-c4ccccc4Cl)o3)C3CC3)c2)CC1	none
O=[N+]([O-])c1ccc(O)c(C2=NNC(c3ccccc3F)C2)c1 (configuration not stated)	CHT block -10 | CHT block conf 20% | HEK293 MPD ctr inactive
CC(O)c1cccc(NC(=O)CC(c2ccccc2)c2ccccc2)c1 (configuration not stated)	CHT block -7.5 (no result: TAG inh) | CHT block conf 45% | HEK293 MPD ctr inactive
Cc1cc(NS(=O)(=O)c2ccc(NC(=S)NC(=O)c3ccc(Cl)cc3Cl)cc2)no1	none
CC(C)C(=O)Nc1cccc(NC(=O)c2ccc(Cl)cc2Cl)c1	CHT block -9.4 (no result: TAG inh) | CHT block conf 43% | HEK293 MPD ctr inactive
CC(/C=C1\SC(=S)N(C(C(=O)O)c2ccccc2)C1=O)=C\c1ccccc1 (configuration not stated)	none | CHT block conf 45.6% | HEK293 MPD ctr inactive
CCOc1ccc(S(=O)(=O)n2cnc(C)c2)cc1	none (no result: TAG inh)
Nn1c(SC/C=C/c2ccccc2)nnc1-c1ccco1	none (no result: TAG inh)
Nc1ccc(S(=O)(=O)N2CCc3ccccc32)cc1	none
CN1CCN(C(=O)CCN2C(=O)/C(=C/c3cccc(Br)c3)SC2=S)CC1	CHT block -5.2 (no result: TAG inh) | CHT block conf 70.4% | HEK293 MPD ctr inactive
CCC(C(=O)Nc1ccccc1)c1ccccc1 (configuration not stated)	none (no result: TAG inh)
COCCNC(=O)/C(C#N)=C/c1c(N2CCN(c3ccccc3)CC2)nc2ccccn2c1=O	none (no result: TAG inh)
Cc1ccc(C(=O)N/C(=C\c2cccs2)C(=O)NC2CCCCC2)cc1	CHT block -5.1 (no result: TAG inh) | CHT block conf 22.1% | HEK293 MPD ctr inactive
N=c1n(Cc2ccccc2)c2ccccc2n1CC(O)COc1ccccc1 (configuration not stated)	CHT block -9.8, Kir21 block -7.1 | CHT block conf 38% | HEK293 MPD ctr inactive
O=C(O)c1ccc(N2C(=O)CSC2=S)cc1	CHT block -6.36 | CHT block conf 68.6% | HEK293 MPD ctr inactive
O=C(Nc1cc(S(=O)(=O)N2CCOCC2)ccc1OCC(F)(F)F)C1=COCCO1	none
COc1ccc(-c2csc3nc(C)nc(N4CCN(C(C)=O)CC4)c23)cc1OC	none
CN(C)c1ccc(C(O)c2cc3ccccc3s2)cc1 (configuration not stated)	none (no result: CHT block, Kir21 block, CHT allo act)
COc1ccc(N2CCN(C(=O)COC(=O)c3ccc(CSC)o3)CC2)cc1	none (no result: CHT block, Kir21 block, CHT allo act)
COc1cccc(CNCCO)c1OCc1ccccc1	none
O=C(NC1CCCCC1)c1ccc(S(=O)(=O)NCc2ccco2)cc1	CHT block -5.48 (no result: TAG inh) | CHT block conf inactive | HEK293 MPD ctr inactive
CCCOc1c(OC)cccc1C1CC(=O)Nc2cc3c(cc21)OCO3 (configuration not stated)	none
COc1ccc(C(CNC(=O)c2cccc(S(=O)(=O)Nc3ccc(C)cc3)c2)N2CCCCC2)cc1 (configuration not stated)	CHT block -13.6 | CHT block conf 11.6% | HEK293 MPD ctr inactive
O=C(NC1CC1)C1=C[C@@H](c2ccc3c(c2)OCO3)C[C@@H](OCc2ccc(CO)cc2)O1	none
CCc1nc2ccc(C(=O)Nc3cccc(NS(C)(=O)=O)c3)cn2c1N(C)Cc1nccn1C	none (no result: CHT block, Kir21 block, CHT allo act)
CN(C)CC/C=C1/c2ccccc2Sc2c(O)cc(Cl)cc21	none
COc1ccc(OC)c(NC(=O)COC(=O)c2c(C)noc2C)c1	none (no result: CHT block, Kir21 block, CHT allo act)
c1ccc(CN2CCC(Nc3nc(-c4ccccc4)nc4ccccc34)CC2)cc1	CHT block -6.3 | CHT block conf inactive | HEK293 MPD ctr inactive
CCOC(=O)/C(=N\Nc1ccccc1Cl)N1CCN(c2ccccc2OC)CC1	none
O=C(NCC(c1ccco1)N1CCCCC1)c1cccc(S(=O)(=O)Nc2ccccc2Cl)c1 (configuration not stated)	none
Cc1ccc(C)c(OCC(=O)Nc2ccc(S(=O)(=O)Nc3ccccn3)cc2)c1C	CHT block -7.2 (no result: TAG inh) | CHT block conf 59% | HEK293 MPD ctr inactive
C=CCNc1nc(SCC=C)nc2ccsc12	CHT block -8.4 | CHT block conf 25% | HEK293 MPD ctr inactive
CSc1ccc(-c2sc(Nc3cccc4ccccc34)n[n+]2-c2ccccc2)cc1	none
CC(Sc1nccn1C)C(=O)c1ccc(Br)cc1 (configuration not stated)	none (no result: TAG inh)
COc1ccc(Br)cc1C(=O)NC(=S)Nc1ccc(Cl)c(C(=O)O)c1	none | CHT block conf 58% | HEK293 MPD ctr inactive
CCOc1ccc(-n2c(SCc3nc(-c4cccs4)no3)nnc2-c2ccncc2)cc1	CHT block -4.98 (no result: TAG inh) | CHT block conf inactive | HEK293 MPD ctr inactive
Cc1oc(-c2ccccc2)nc1Cn1cccc1C1=NC(c2ccccc2)CO1 (configuration not stated)	none
Cc1csc(NC(=O)CSc2nc3nc(C)cc(C)n3n2)n1	none (no result: CHT block, Kir21 block, CHT allo act)
CCCCNS(=O)(=O)c1ccc(NC(=O)c2c(-c3ccccc3Cl)noc2C)cc1	CHT block -4.99 (no result: TAG inh) | CHT block conf 54.0% | HEK293 MPD ctr inactive
COC(=O)c1ccc(COC(=O)C(CCS(C)(=O)=O)N2C(=O)c3ccccc3C2=O)cc1 (configuration not stated)	CHT block -6.3 (no result: TAG inh) | CHT block conf inactive | HEK293 MPD ctr inactive
O=C1ON=C(c2ccccc2)/C1=C/c1ccco1	CHT block -6.61 | CHT block conf 50.0% | HEK293 MPD ctr inactive
CCOC(=O)n1c(O)c(N=NC(N)=S)c2cc(C)ccc21	none
COc1ccccc1/C=C1\SC(=O)N(CCC(=O)NCCCn2ccnc2)C1=O	none (no result: TAG inh)
C=CCSc1nc(Oc2ccccc2)c2sccc2n1	none
COc1ccccc1NC(=O)CNS(=O)(=O)c1ccccc1	CHT block -5.7 (no result: TAG inh) | CHT block conf inactive | HEK293 MPD ctr inactive
CCCn1c2ccccc2c2cnn(CC(=O)NCCCN3CCCCC3)c(=O)c21	CHT block -9.33 (no result: TAG inh) | CHT block conf 21.1% | HEK293 MPD ctr inactive
CCCn1c2ccccc2c2cnn(CC(=O)OC)c(=O)c21	CHT block -5.83 (no result: TAG inh) | CHT block conf 23.5% | HEK293 MPD ctr inactive
